Measurements from the supplement of paper PMC8007513.
Counter-ions that a name gives are not always drawn. ± gives the standard error. About 130 (10%) of roughly 1,300 compounds showed an effect of 50% or more. The full list was thinned out, with strong results kept by preference.

System: Trichoderma virens ATCC 9645
Experiment: growth yield (OD600) with compound + IPBC relative to untreated control; higher = less growth inhibition
Settings: compound concentration: 100 uM, IPBC concentration: 200 ng/ml
Procedure, shortened: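 Spores of Trichoderma virens ATCC 9645, taken from potato dextrose agar plates grown for 7 days, were suspended at 15,000 spores ml^−1 in potato dextrose broth. In 96-well plates, 100 μl aliquots held library compounds at 100 μM final, either alone or together with a biocide at 200 ng ml^−1, and were grown at 30 °C. A BioTek EL800 read OD600 at 40 h and 72 h. Growth values are given relative to the control lacking both agents and are means of duplicate screens.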

| Structure (SMILES) | growth yield (40 h) [%] | growth yield (72 h) [%] |
| --- | --- | --- |
| C/C(=C\C(=O)OCCCCCCCCC(=O)O)C[C@@H]1OC[C@H](C[C@@H]2O[C@H]2[C@@H](C)[C@H](C)O)[C@@H](O)[C@H]1O [Mupirocin] + CCCCNC(=O)OCC#CI [3-iodo-2-propynyl butylcarbamate (IPBC)] | 6.51 ± 1.4 | 43.4 ± 5.7 |
| c1ccc2c(c1)Nc1ccccc1S2 [Phenothiazine] + CCCCNC(=O)OCC#CI [3-iodo-2-propynyl butylcarbamate (IPBC)] | 34.8 ± 2.7 | 51.3 ± 1.6 |
| Oc1ccc(OCc2ccccc2)cc1 [Monobenzone] + CCCCNC(=O)OCC#CI [3-iodo-2-propynyl butylcarbamate (IPBC)] | 50.7 ± 6.5 | 63 ± 4.3 |
| COc1ccc2c(c1)c(CC(=O)OCC(=O)O)c(C)n2C(=O)c1ccc(Cl)cc1 [Acemetacin] + CCCCNC(=O)OCC#CI [3-iodo-2-propynyl butylcarbamate (IPBC)] | 74.18 ± 0.16 | 84.11 ± 0.21 |
| CCOC(=O)[C@H](CCc1ccccc1)N[C@@H](C)C(=O)N1[C@H](C(=O)O)C[C@@H]2CCC[C@@H]21 [Ramipril] + CCCCNC(=O)OCC#CI [3-iodo-2-propynyl butylcarbamate (IPBC)] | 95 ± 3.2 | 96 ± 3.9 |
| CCCCCCC[N+](CC)(CC)CCCCc1ccc(Cl)cc1 [Clofilium tosylate] + CCCCNC(=O)OCC#CI [3-iodo-2-propynyl butylcarbamate (IPBC)] | 13.5 ± 5.9 | 74.46 ± 0.42 |
| COc1ccc2cc([C@@H](C)C(=O)O)ccc2c1 [(R) -Naproxen sodium salt] + CCCCNC(=O)OCC#CI [3-iodo-2-propynyl butylcarbamate (IPBC)] | 67.7 ± 2.2 | 81.5 ± 3.5 |
| Nc1nc2c(ncn2COC(CO)CO)c(=O)[nH]1 [Ganciclovir] + CCCCNC(=O)OCC#CI [3-iodo-2-propynyl butylcarbamate (IPBC)] | 99.9 ± 16 | 98.1 ± 10 |
| COc1cnc(NS(=O)(=O)c2ccc(N)cc2)nc1 [Sulfameter] + CCCCNC(=O)OCC#CI [3-iodo-2-propynyl butylcarbamate (IPBC)] | 101 ± 7.5 | 101 ± 3.5 |
| CC(C)(C(=O)c1cccnc1)c1cccnc1 [Metyrapone] + CCCCNC(=O)OCC#CI [3-iodo-2-propynyl butylcarbamate (IPBC)] | 87.5 ± 1.4 | 87.68 ± 0.84 |
| CC(=O)OCC(=O)[C@H]1CC[C@H]2[C@@H]3CC[C@H]4C[C@H](O)CC[C@]4(C)[C@H]3C(=O)C[C@]12C [Alfadolone acetate] + CCCCNC(=O)OCC#CI [3-iodo-2-propynyl butylcarbamate (IPBC)] | 90.1 ± 8.4 | 95.4 ± 2.9 |
| COc1ccc2cc([C@H](C)C(=O)O)ccc2c1 [(S)-Naproxen] + CCCCNC(=O)OCC#CI [3-iodo-2-propynyl butylcarbamate (IPBC)] | 61.3 ± 1.9 | 78.6 ± 1.1 |
| CCCCN(CCCC)CCCOC(=O)c1ccc(N)cc1 [Butacaine] + CCCCNC(=O)OCC#CI [3-iodo-2-propynyl butylcarbamate (IPBC)] | 106 ± 9.2 | 105 ± 8.7 |
| Cc1cc2c(cc1S(N)(=O)=O)S(=O)(=O)CCC2 [Meticrane] + CCCCNC(=O)OCC#CI [3-iodo-2-propynyl butylcarbamate (IPBC)] | 91.8 ± 6.7 | 91.7 ± 3.8 |
| C[C@@H]1CC[C@H]2[C@@H](C)C(=O)O[C@@H]3O[C@@]4(C)CC[C@@H]1[C@]32OO4 [Artemisinin] + CCCCNC(=O)OCC#CI [3-iodo-2-propynyl butylcarbamate (IPBC)] | 32.4 ± 1.3 | 76.3 ± 1.1 |
| CCCOc1cc(N)ccc1C(=O)OCCN(CC)CC [Propoxycaine hydrochloride] + CCCCNC(=O)OCC#CI [3-iodo-2-propynyl butylcarbamate (IPBC)] | 86.7 | 88.73 ± 0.42 |
| CC(C)NNC(=O)c1ccncc1 [Iproniazide phosphate] + CCCCNC(=O)OCC#CI [3-iodo-2-propynyl butylcarbamate (IPBC)] | 89.3 ± 0.95 | 99 ± 0.84 |
| CC(=O)N(CC(C)C(=O)O)c1c(I)cc(I)c(N)c1I (configuration not stated) [Iocetamic acid] + CCCCNC(=O)OCC#CI [3-iodo-2-propynyl butylcarbamate (IPBC)] | 107 ± 18 | 102 ± 11 |
| CCCCOC(=O)c1ccc(O)cc1 [Butylparaben] + CCCCNC(=O)OCC#CI [3-iodo-2-propynyl butylcarbamate (IPBC)] | 27.5 ± 1.8 | 46.9 ± 3.2 |
| COc1ccc2cc(CCC(C)=O)ccc2c1 [Nabumetone] + CCCCNC(=O)OCC#CI [3-iodo-2-propynyl butylcarbamate (IPBC)] | 39.7 ± 1.6 | 67.1 ± 1.5 |
| CCCCOC(=O)c1ccc(N)cc1 [Butamben] + CCCCNC(=O)OCC#CI [3-iodo-2-propynyl butylcarbamate (IPBC)] | 53.53 ± 0.16 | 70.7 ± 3.4 |

| Structure (SMILES) | growth yield (40 h) [%] | growth yield (72 h) [%] |
| --- | --- | --- |
| O=C1Nc2ccc(Cl)cc2[C@@](C#CC2CC2)(C(F)(F)F)O1 [Efavirenz] + CCCCNC(=O)OCC#CI [3-iodo-2-propynyl butylcarbamate (IPBC)] | 39.4 ± 2.9 | 73.1 ± 8.1 |
| CCN(CC)CCNC(=O)c1cc(Br)c(N)cc1OC [Bromopride] + CCCCNC(=O)OCC#CI [3-iodo-2-propynyl butylcarbamate (IPBC)] | 92.6 ± 14 | 93.8 ± 7.5 |
| C#C[C@]1(O)CC[C@H]2[C@@H]3[C@H](C)CC4=C(CCC(=O)C4)[C@H]3CC[C@@]21C [Tibolone] + CCCCNC(=O)OCC#CI [3-iodo-2-propynyl butylcarbamate (IPBC)] | 80.1 ± 2.9 | 90.09 ± 0.1 |
| Nc1nc2n[nH]nc2c(=O)[nH]1 [Azaguanine-8] + CCCCNC(=O)OCC#CI [3-iodo-2-propynyl butylcarbamate (IPBC)] | 7.47 ± 1.1 | 12.2 ± 0.21 |
| NNc1nncc2ccccc12 [Hydralazine hydrochloride] + CCCCNC(=O)OCC#CI [3-iodo-2-propynyl butylcarbamate (IPBC)] | 120 ± 6.8 | 125 ± 11 |
| N=C(N)N1CCc2ccccc2C1 [Debrisoquin sulfate] + CCCCNC(=O)OCC#CI [3-iodo-2-propynyl butylcarbamate (IPBC)] | 92.3 ± 15 | 96.9 ± 8 |
| Cc1cc(C2CCCCC2)n(O)c(=O)c1 [Ciclopirox ethanolamine] + CCCCNC(=O)OCC#CI [3-iodo-2-propynyl butylcarbamate (IPBC)] | 3.49 ± 0.32 | 2.83 ± 0.32 |
| CN(C)c1ccc(O)c2c1C[C@H]1C[C@H]3[C@H](N(C)C)C(O)=C(C(N)=O)C(=O)[C@@]3(O)C(O)=C1C2=O [Minocycline hydrochloride] + CCCCNC(=O)OCC#CI [3-iodo-2-propynyl butylcarbamate (IPBC)] | 58.1 ± 2.2 | 84.6 ± 4.7 |
| C#C[C@]1(OC(C)=O)CC[C@H]2[C@@H]3CCC4=C[C@@H](OC(C)=O)CC[C@@H]4[C@H]3CC[C@@]21C [Ethynodiol diacetate] + CCCCNC(=O)OCC#CI [3-iodo-2-propynyl butylcarbamate (IPBC)] | 80.21 ± 0.16 | 92 ± 1.8 |
| C[C@]12CC[C@@H]3c4ccc(OC(=O)N(CCCl)CCCl)cc4CC[C@H]3[C@@H]1CC[C@@H]2O [Estramustine] + CCCCNC(=O)OCC#CI [3-iodo-2-propynyl butylcarbamate (IPBC)] | 97.8 ± 4.5 | 98.1 ± 4.7 |
| Nc1nc2c(ncn2COCCO)c(=O)[nH]1 [Acyclovir] + CCCCNC(=O)OCC#CI [3-iodo-2-propynyl butylcarbamate (IPBC)] | 100 ± 3.5 | 101 ± 3.5 |
| CC(C)(C#N)c1cc(Cn2cncn2)cc(C(C)(C)C#N)c1 [Anastrozole] + CCCCNC(=O)OCC#CI [3-iodo-2-propynyl butylcarbamate (IPBC)] | 105 ± 3.8 | 98.9 ± 2.2 |
| N[C@@H]1C[C@H]1c1ccccc1 [Tranylcypromine hydrochloride] + CCCCNC(=O)OCC#CI [3-iodo-2-propynyl butylcarbamate (IPBC)] | 99.6 ± 1.8 | 104 ± 3.7 |
| Cc1ccc(-c2cc(C(F)(F)F)nn2-c2ccc(S(N)(=O)=O)cc2)cc1 [Celecoxib] + CCCCNC(=O)OCC#CI [3-iodo-2-propynyl butylcarbamate (IPBC)] | 57.8 ± 0.64 | 78.76 ± 0.73 |
| COc1ccc(OC)c(C(O)C(C)N)c1 (configuration not stated) [Methoxamine hydrochloride] + CCCCNC(=O)OCC#CI [3-iodo-2-propynyl butylcarbamate (IPBC)] | 87.4 ± 7.3 | 92.4 ± 5.3 |
| CN1CCN(C2=Nc3ccccc3Oc3ccc(Cl)cc32)CC1 [Loxapine succinate] + CCCCNC(=O)OCC#CI [3-iodo-2-propynyl butylcarbamate (IPBC)] | 71.8 ± 2.2 | 91.87 ± 0.84 |
| COc1ccc(C(=O)N2CCCC2=O)cc1 [Aniracetam] + CCCCNC(=O)OCC#CI [3-iodo-2-propynyl butylcarbamate (IPBC)] | 83.7 ± 4.3 | 87.3 ± 3.1 |
| CC1(C)O[C@@H]2C[C@H]3[C@@H]4CCC5=CC(=O)C=C[C@]5(C)[C@H]4[C@@H](O)C[C@]3(C)[C@]2(C(=O)CO)O1 [Desonide] + CCCCNC(=O)OCC#CI [3-iodo-2-propynyl butylcarbamate (IPBC)] | 107 ± 5.9 | 103 ± 3.9 |
| CCC1(C)CC(=O)NC1=O (configuration not stated) [Ethosuximide] + CCCCNC(=O)OCC#CI [3-iodo-2-propynyl butylcarbamate (IPBC)] | 94.8 ± 2.1 | 97.85 ± 0.94 |
| CC1(C)O[C@@H]2C[C@H]3[C@@H]4CCC5=CC(=O)CC[C@]5(C)[C@@]4(F)[C@@H](O)C[C@]3(C)[C@]2(C(=O)CCl)O1 [Halcinonide] + CCCCNC(=O)OCC#CI [3-iodo-2-propynyl butylcarbamate (IPBC)] | 86.9 ± 1.1 | 91.77 ± 0.1 |
